High-throughput results from PubChem.
NS1 function inh = influenza NS1 inhibition; Potency, µM (top dose mostly 46.1 µM), without a hit: top-dose activity, positive = more growth; 270,000 tested, 0.4% active; AID 2326; note: potency is the fitted concentration of half-maximal effect; actives are rising curves; nearly all actives have a fitted effect of over 50% in size
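In this qHTS, NS1 from influenza A is expressed in budding yeast, where it slows growth. Cells are switched from glucose to 2% galactose medium (pH 6.0, -URA), treated with compound, and growth recovery is read at OD600.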
Pf growth 48h = P. falciparum growth inhibition at 48 hours (one generation); AID 504832; Potency, µM (series often up to 28.7 µM), for the others: at the top dose activity change, negative = inhibition, hits mostly inhibitors; 310,000 tested, 5.9% active; P. falciparum luciferase growth in erythrocytes, 48 h; active = well fitted inhibition curve with a large enough effect; inconclusive = small, poorly fitted or top-dose-only effect, or another doubt; inactive = no such curve, though single readings can be large or run the other way; note: potency is the fitted concentration of half-maximal effect; % is set by controls: 0 for no effect and ±100 for the full control effect
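In quantitative HTS format, infected erythrocytes bearing luciferase-reporter parasites were treated for a single generation at 37 C. Luminescence after adding detection reagent served as the growth measure.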
Pf growth 96h = P. falciparum growth inhibition at 96 hour, primary screen for plastid delayed-death inhibitors; P. falciparum luciferase reporter growth, 96 h; Potency, µM (highest dose often 28.7 µM), for the others: top-dose activity change, negative = inhibition, actives largely listed as inhibitors; 320,000 tested, 6.9% active; active = well fitted inhibition curve with a large enough effect; inconclusive = small, poorly fitted or top-dose-only effect, or another doubt; inactive = no such curve, though single readings can be large or run the other way; note: potency is the fitted concentration of half-maximal effect; % is set by controls: 0 for no effect and ±100 for the full control effect
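Compounds incubated with erythrocytes infected by luciferase-expressing P. falciparum (2% hematocrit, 0.05% parasitemia final) for 96 hours, 37 C in 5% CO2. Growth inhibition scored as decreased luciferase luminescence.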
Shiga toxin inh = Shiga toxin inhibition. inhibition, % at 38.7 µM. 290,000 tested, 9.2% active. Vero cells, Shiga toxin protein synthesis inhibition reporter; in the data active = inhibition mostly above about 28%, no sharp cut-off; inactive = mostly below about 43%; note: 0% is about no effect
SARS PLP yeast = blocks SARS-CoV papain-like protease in a yeast assay; S. cerevisiae expressing SARS-CoV PLpro, growth rescue; 330,000 tested, 0.19% active; AID 485353; Potency, µM (highest dose often 32.9 µM), for the others: at the highest dose activity, positive = growth rescue, hits mostly activators; note: potency is the fitted concentration of half-maximal effect; 0% is about no effect; nearly all actives have a fitted effect of over 55% in size
CHX counter = affects cycloheximide protein synthesis inhibition readout, counter-screen | max response, % | cell reporter, cycloheximide protein synthesis inhibition counterscreen | AID 2314 | 300,000 tested, 12% active; in the data active = max response mostly above about 13%, no sharp cut-off; inactive = mostly below about 14%; note: read at 38.3 µM for the half of the compounds with a filed dose; 0% is about no effect
Numbers without * were called inactive; ? = inconclusive; · = no result shown; ! = a repeat was not active; [ ] = dose if it differs, or a comment. This is a sample that favours compounds with a hit; in the whole collection about 21% have one here. Unless noted, calls come from the whole dose curve.

SMILES	NS1 function inh	Pf growth 48h	Pf growth 96h	Shiga toxin inh	SARS PLP yeast	CHX counter
Cc1ncc(CO)c(/C=N/NC(=O)c2ccc(Br)cc2)c1O	3.5%	?	?	-6.4	?	0.7
O=C1N(Cc2ccc(F)cc2)CCN1c1ccc(F)cc1	-5.8%	85.5%	124.0%	57.7*	-1.5%	29.3*
COc1ccccc1C1=NC(c2ccccc2)CN1c1ccccc1 (stereo not given)	-0.9%	3.1%[0.00184 µM]	3.7%	2.2	-3.1%	-0.9
COC(=O)c1cc2occc2n1Cc1nc(-c2ccc(Cl)cc2)oc1C	-8.4%	-13.8%	40.8%	-17.0	2.2%	-3.9
O=C(NCCc1ccccc1C(F)(F)F)C1CCC(=O)N(CCCN2CCCC2=O)C1 (stereo not given)	2.9%	-17.7%	9.28µM*	14.3	0.8%	1.6
Cc1nc(-c2ccc(F)cc2)c(CC(=O)N(C)CC(=O)Nc2ccccc2C(F)(F)F)s1	·	-9.3%	-3.0%	·	0.2%	·
COC(=O)C(NS(=O)(=O)c1cccc(S(=O)(=O)NC(C(=O)OC)c2ccccc2)c1)c1ccccc1 (stereo not given)	10.7%	-12.9%	?	12.2	-13.6%	-3.9
c1ccc2c(c1)CC1CNCc3cccc(c31)S2 (stereo not given)	-12.4%	?	10.4µM*	-4.3	-15.2%	-0.6
Cc1ccc([N+](=O)[O-])cc1NC(=O)CN1CCCCC1	-6.9%	-0.1%	?	-5.0	-5.7%	-4.0
Cc1cc(N2CCN(c3ccccn3)CC2)n2cc(-c3ccccc3)nc2n1	-14.2%	13.1µM*	6.57µM*	7.5	-1.3%	-1.4
CCCc1cc(C(=O)Nc2cccnc2Cl)no1	-45.4%	·	11.7µM*	59.1*	-17.7%	55.2*
Fc1ccccc1C1CC(c2ccco2)=Nc2ccccc2S1 (stereo not given)	-65.3%	51.9%	0.0%	103.8*	-5.1%	49.4*
COCCNC(=O)COC(=O)c1cc(-c2ccc(OC)cc2)nc2ccccc12	-5.1%	1.8%	252.4%	12.5	-1.4%	10.9
Cc1ccc(NC(=O)C(c2ccccc2)C2CCCC2)cc1 (stereo not given)	-11.4%	-26.2%	?	-2.7	-18.8%	-0.6
CC(C)Cn1c(SCc2nc3ccccc3c(=O)[nH]2)nc2ccccc2c1=O	1.7%	7.38µM*	71.1%	-12.2	1.1%	8.7
CN(C)CCN(C)Cc1c2ccccc2c(CN(C)CCN(C)C)c2ccccc12	-36.4%	6.57µM*	1.65µM*	20.0	2.0%	1.2
COC(=O)c1ccc(C(=O)OC)c(NC(=O)CN2CCN(c3ccccc3)CC2)c1	-9.5%	-18.9%	0.0%	-27.2	?	-4.8
COc1ccc(S(=O)(=O)N(CC(=O)NCC2CCCO2)c2ccc(F)cc2)cc1OC (stereo not given)	4.5%	?	?	-7.3	-1.5%	0.7
CC1CCCN(C(=O)COc2ccc(-c3ccccc3)cc2)C1 (stereo not given)	·	20.4%	10.6%	40.1*	-4.4%	17.3
C#CCOCCOCCOCCNc1nc(N2CCN(C(=O)[C@H](CCC(=O)O)n3cc(C(N)Cc4ccc(O)cc4)nn3)CC2)nc(N2CCN(C(=O)[C@H](Cc3cc4ccccc4[nH]3)n3cc(C(N)CC(C)C)nn3)CC2)n1 (stereo not given in full)	8.1%	23.7%	3.7%	-11.6	-2.5%	-3.2
Cc1cccc(NC(=O)c2cc([N+](=O)[O-])ccc2NC2CCCCC2)c1	-1.8%	8.28µM*	?	24.7	-3.6%	3.8
COc1cccc(NC(=O)C(NC2CCCC2)c2ccccc2)c1 (stereo not given)	-1.1%	?	?	-16.3	-0.9%	-4.3
CN(Cc1nc(-c2ccccc2)no1)C(=O)c1ccc2c(c1)OCO2	·	0.6%	4.7%	·	2.0%	·
CCN(CC(=O)Nc1ccccc1C(F)(F)F)C(=O)CCSc1ccc(F)cc1	·	7.8%	6.9%	·	8.5%	·
C=CC[n+]1c(-c2ccc(OCC)cc2)csc1NNC(=O)Nc1ccccc1	8.6%	·	?	2.0	2.4%	10.9
Cc1sc2cc(-c3cccc([N+](=O)[O-])c3)c(-c3cccc([N+](=O)[O-])c3)c[n+]2c1C	0.0%	0.928µM*	0.828µM*	15.8	-8.4%	-2.2
